Laboratory results: PubChem BioAssay (NCI)
The panel holds about 83,000 compounds, 20% with a hit somewhere; the sample as a whole holds those more often.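 Activity criterion: percent growth below 10, measured after cells in 96-well plates were exposed to a single compound concentration for 48 hours.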 Unmarked numbers belong to inactive results. Active and inactive are the calls of the source.

Key:
Test in all cases: NCI-60 one-dose screen, 48 h (100 = growth as untreated, 0 = no growth, -100 = all killed)
Conditions in all cases: 10 µM
NCI-H23 lung = system: NCI-H23 lung
NCI-H226 lung = system: NCI-H226 lung
HOP-62 NSCLC = system: HOP-62 NSCLC
NCI-H460 lung = system: NCI-H460 lung
HOP-92 NSCLC = system: HOP-92 NSCLC
NCI-H522 lung = system: NCI-H522 lung
A549/ATCC NSCLC = system: A549/ATCC NSCLC
786-0 renal = system: 786-0 renal
COLO 205 colon = system: COLO 205 colon
DU-145 prostate = system: DU-145 prostate
K-562 leukemia = system: K-562 leukemia
MALME-3M melanoma = system: MALME-3M melanoma
MDA-MB-231 breast = system: MDA-MB-231 breast
RXF 393 renal = system: RXF 393 renal
SF-268 CNS = system: SF-268 CNS
SF-295 CNS = system: SF-295 CNS
SF-539 CNS = system: SF-539 CNS
UACC-257 melanoma = system: UACC-257 melanoma
M14 melanoma = system: M14 melanoma

SMILES | growth (NCI-H23 lung) | growth (NCI-H226 lung) | growth (HOP-62 NSCLC) | growth (NCI-H460 lung) | growth (HOP-92 NSCLC) | growth (NCI-H522 lung) | growth (A549/ATCC NSCLC) | growth (786-0 renal) | growth (COLO 205 colon) | growth (DU-145 prostate) | growth (K-562 leukemia) | growth (MALME-3M melanoma) | growth (MDA-MB-231 breast) | growth (RXF 393 renal) | growth (SF-268 CNS) | growth (SF-295 CNS) | growth (SF-539 CNS) | growth (UACC-257 melanoma) | growth (M14 melanoma)
CS(=O)(=O)c1nccc(-c2c(-c3cccc(OCCN4CCOCC4)c3)nc3sccn23)n1 | 90.3% | 83.9% | 76.9% | 101% | 27.9% | -63.3% (active) | 94.5% | 90.6% | 97.9% | 91.9% | 91.5% | 105% | 67.9% | 89.2% | 107% | 104% | 81.3% | 110% | 113%
C/C=C/C1=CN2C(=O)c3cc(OC4OC(C)C(NC)C(C)(O)C4O)c(C)c(O)c3N=C[C@@H]2C1 (stereo not given in full) | -43.7% (active) | 3.31% (active) | -7% (active) | -13.8% (active) | -17.8% (active) | -28.5% (active) | 5.24% (active) | -25% (active) | -49.2% (active) | -12.7% (active) | 4.18% (active) | -51.9% (active) | -10.1% (active) | -40.5% (active) | -35.5% (active) | -25% (active) | -46.1% (active) | -6.48% (active) | -63.2% (active)
CC[C@@H](C(=O)[C@H](C)[C@H](O)[C@@H](C)[C@H]1O[C@H]([C@@H](CC)C(=O)O)CC[C@H]1C)C1O[C@]2(C=C[C@@H](O)[C@]3(CC[C@@](C)([C@H]4CC[C@](O)(CC)[C@H](C)O4)O3)O2)[C@H](C)C[C@@H]1C (stereo not given in full) | 13.4% | 21.4% | 36.9% | 11.4% | 24% | -4.35% (active) | 20.8% | 27.1% | 8.73% (active) | 51.3% | 6.72% (active) | -83.6% (active) | 17.3% | -8.61% (active) | 38% | -12.6% (active) | 2.48% (active) | 35.3% | -38.8% (active)
Cc1n[nH]c(C)c1N=Nc1cccc2c1C(=O)c1ccccc1C2=O | 84.7% | 87.4% | 96.9% | 96.5% | 92.6% | 86.7% | 105% | 101% | 104% | 101% | 85.6% | 124% | 82.4% | 87.6% | 96.5% | 99.4% | 90.3% | 111% | 106%
O=C1c2ccccc2C(=O)c2c1ccc(C(Br)Br)c2[N+](=O)[O-] | 4.98% (active) | -1.88% (active) | 78.4% | 75.2% | 38.8% | 64.1% | 94.6% | 21.1% | 69.6% | 59.4% | -7.68% (active) | -17.5% (active) | -21.4% (active) | 48.6% | 19.1% | 92.8% | 90.2% | 95.2% | 36.6%
O=[N+]([O-])c1cccc(/C=N/NC(=S)NC23CC4CC(CC(C4)C2)C3)c1 | 86.6% | 48.4% | 24.3% | 56.4% | 64% | 88.8% | 56.5% | 79.8% | 102% | 83.9% | 89.2% | 60.1% | 70.2% | 75.9% | 77.8% | 73.3% | 92.3% | 76.4% | 89%
COc1cc(/C=C2\CCCC3=C2NC(N)=NC3c2cc(OC)c(OC)c(OC)c2)cc(OC)c1OC (stereo not given) | 11.6% | -61% (active) | 17.8% | -42.6% (active) | -1% (active) | -38% (active) | -28.4% (active) | -20.1% (active) | -0.149% (active) | -9.85% (active) | 6.43% (active) | -42.5% (active) | 28.9% | -88% (active) | 15.1% | -35.3% (active) | 25.9% | -31.1% (active) | -36.1% (active)
COc1cc2c(Nc3ccc(S(N)(=O)=O)cc3)ncnc2c(OC)c1OC | 96.7% | 84.9% | 92.3% | 105% | 85.9% | 89.4% | 102% | 121% | 89.2% | 107% | 97.8% | 95% | 94.9% | 109% | 90.2% | 105% | 99.3% | 94.9% | 124%
c1ccc2c(c1)Cc1ccccc1N2CCN1CCCCC1 | 90% | 103% | 84.1% | 107% | 85.8% | 75.2% | 89.9% | 95.3% | 82.2% | 104% | 91.5% | 111% | 81.5% | 110% | 99% | 92.5% | 94.9% | 102% | 86.1%
N#Cc1ccc(C(=O)CSc2nccc(Nc3ccc(C(=O)O)cc3)n2)cc1 | 100% | 101% | 108% | 104% | 104% | 94.4% | 102% | 104% | 110% | 110% | 106% | 106% | 107% | 97.4% | 102% | 97.4% | 97.9% | 110% | 110%
CC(C)(C)OC(=O)N1CCc2c(sc3ncnc(N/N=C/c4ccc(Br)cc4)c23)C1 | 71.8% | 79% | 69% | 39.6% | 94.4% | 35.6% | 50.2% | 76.5% | 41% | 92.6% | 15.1% | 51.3% | 73.2% | 66.4% | 82.2% | 49% | 60.7% | 73.4% | 47.7%
Clc1nc2ccc(Br)cc2cc1-c1nc2ccccc2[nH]1 | 90.6% | 98.5% | 81.3% | 73.2% | 71.3% | 53.1% | 17.2% | 91% | 107% | 99.4% | 86.1% | 97.2% | 64.6% | 10.6% | 59.3% | 86.7% | 107% | 102% | 105%
CCOC(=O)c1cc(C(=O)c2ccc(Cl)cc2)n2ccc(-c3cc[n+](CC(=O)c4ccc(OC)cc4)cc3)cc12 | 88.2% | 102% | 87.7% | 3.93% (active) | 67.8% | 70.8% | 32.2% | 9.1% (active) | 42.8% | 30.3% | -52.9% (active) | 99.6% | 70.9% | 73.6% | 78.5% | 106% | 89.5% | 101% | 56.8%
O=[N+]([O-])c1ccc2ncccc2c1Cl | 86.7% | 109% | 44.5% | 93.1% | 99% | 41.3% | 99.9% | 63.5% | -69.2% (active) | -26% (active) | 12.1% | 69% | 21.2% | 91.2% | 38.9% | -0.464% (active) | 12.9% | 62.2% | 49.5%
O=C(/C=C/C=C/c1c(C2CC2)nc2ccccc2c1-c1ccc(F)cc1)c1cccs1 | 20.7% | -53.6% (active) | 24.2% | -7.38% (active) | 9.27% (active) | 2.39% (active) | 20.6% | 19.6% | -55% (active) | 20.4% | 5.43% (active) | -35.1% (active) | 25.1% | -54.2% (active) | 43.4% | 18.3% | -32.8% (active) | -35.4% (active) | 3.19% (active)
